About 79,000 compounds went through this panel and 15% of them were active in at least one assay; those are over-represented in the sample as a whole. Calls of active or inactive are those of the source. Rule as the data show it: active = growth inhibition above about 70%; inactive = the rest.
Experiments:
[1] = NCI Yeast Anticancer Drug Screen. Data for the mlh1 strain (AID 171);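 also: 0% = growth of vehicle-treated control cultures of the same strain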; conditions: S. cerevisiae mlh1 strain growth inhibition, active compounds read high
In short: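 Compounds are applied to a genetically altered yeast strain, and its growth is compared with that of vehicle-treated cultures to give percent inhibition.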

[2] = NCI Yeast Anticancer Drug Screen. Data for the sgs1 strain (AID 173);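 also: 0% = growth of vehicle-only control cultures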; conditions: S. cerevisiae sgs1 mutant, active compounds read high
In short: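 Compounds applied to genetically altered yeast; growth compared with vehicle-treated cultures to give % inhibition.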

[3] = NCI Yeast Anticancer Drug Screen. Data for the mlh1 rad18 strain (AID 175); conditions: S. cerevisiae mlh1 rad18 strain growth inhibition, active compounds read high
In short: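 Cells of a genetically altered yeast strain, deficient in DNA damage repair, were treated with compound. Their growth was then compared with that of vehicle-treated cultures to give inhibition.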

[4] = NCI Yeast Anticancer Drug Screen. Data for the rad18 strain (AID 177); conditions: S. cerevisiae rad18 mutant growth inhibition, active compounds read high
In short: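 Compounds are applied to a repair-deficient yeast strain, and growth is compared with that of vehicle-treated cultures to give percent inhibition.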

[5] = NCI Yeast Anticancer Drug Screen. Data for the rad52 strain (AID 147);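 also: 0% = growth of vehicle-treated control cultures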; conditions: S. cerevisiae rad52 mutant growth inhibition, active compounds read high
In short: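 DNA repair-defective yeast; compound exposure; growth scored against vehicle controls.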

[6] = NCI Yeast Anticancer Drug Screen. Data for the rad50EPP+ strain (AID 151);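 also: 0% = growth of vehicle-treated control cultures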; conditions: S. cerevisiae rad50 mutant strain, active compounds read high
In short: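 rad50EPP+ yeast treated with test compounds. Readout: growth vs vehicle control.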

[7] = NCI Yeast Anticancer Drug Screen. Data for the mgt1 strain (AID 153); conditions: S. cerevisiae mgt1 mutant growth inhibition, active compounds read high
In short: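 Growth inhibition relative to vehicle controls was scored for the mgt1 yeast strain after compound exposure.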

[8] = NCI Yeast Anticancer Drug Screen. Data for the rad50 strain (AID 155);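 also: 0% = growth of vehicle-only cultures of the same strain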; conditions: S. cerevisiae rad50 strain growth inhibition, active compounds read high
In short: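 Readout: growth inhibition relative to vehicle-treated cultures. Compound exposure was carried out in a genetically defined yeast strain deficient in DNA damage repair.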

[9] = NCI Yeast Anticancer Drug Screen. Data for the mec2-1 strain (AID 157); conditions: S. cerevisiae mec2-1 strain, active compounds read high
In short: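 Growth inhibition is read against vehicle-treated controls after compound exposure of the mec2-1 yeast strain, which is defective in DNA damage repair or cell cycle control.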

[10] = NCI Yeast Anticancer Drug Screen. Data for the sgs1 mgt1 strain (AID 161);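 also: 0% = growth of cultures given vehicle only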; conditions: S. cerevisiae sgs1 mgt1 strain, active compounds read high
In short: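 Percent growth inhibition was derived by comparing compound-exposed mutant yeast with vehicle-exposed cultures. The strain carries alterations in DNA damage repair.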

[11] = NCI Yeast Anticancer Drug Screen. Data for the CLN2oe strain (AID 163);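 also: 0% = growth of vehicle-only control cultures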; conditions: S. cerevisiae CLN2oe strain, active compounds read high
In short: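 Compound-treated yeast; growth vs vehicle ctrl = % inhibition. Genetically altered strain (cell-cycle control).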

[12] = NCI Yeast Anticancer Drug Screen. Data for the cln2 rad14 strain (AID 165);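 also: 0% = growth equal to vehicle treated cultures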; conditions: S. cerevisiae cln2 rad14 strain, active compounds read high
In short: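 Growth inhibition, relative to vehicle-treated controls, is the read-out. The test organism is a yeast strain with defined genetic alterations, cln2 rad14.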

[13] = NCI Yeast Anticancer Drug Screen. Data for the bub3 strain (AID 167); conditions: S. cerevisiae bub3 mutant strain, active compounds read high
In short: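 Readout: yeast growth inhibition, expressed relative to vehicle-only wells. The test organism is a mutant strain from a panel with lesions in DNA repair or checkpoint genes.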

[14] = NCI Yeast Anticancer Drug Screen. Data for the wt2 strain (AID 169);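 also: 0% = growth of vehicle-treated yeast cultures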; conditions: S. cerevisiae wt2 strain growth inhibition, active compounds read high
In short: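 Compound exposure of yeast; growth compared with vehicle controls; inhibition reported.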

[15] = NCI Yeast Anticancer Drug Screen. Data for the wt1 strain (AID 149);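 also: 0% = growth of vehicle-treated wt1 cultures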; conditions: S. cerevisiae wt1 strain (SPY 50644) growth inhibition, active compounds read high
In short: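 Growth inhibition read against vehicle controls after compound exposure of the wt1 yeast strain.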

[16] = NCI Yeast Anticancer Drug Screen. Data for the rad14 strain (AID 159);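 also: 0% = growth of vehicle-treated control cultures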; conditions: S. cerevisiae rad14 strain growth inhibition, active compounds read high
In short: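 Growth inhibition vs vehicle controls; genetically altered yeast strain (DNA damage repair defect) treated with test compounds.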

[17] = at 5.0 µM (retest, dose inferred, filed as 0.5)
[18] = at 50.0 µM (retest, dose inferred, filed as 5.0)

Measured: growth inhibition

O=C(NC(Nc1ccc(F)c(Cl)c1)(C(F)(F)F)C(F)(F)F)C(C(F)(F)F)C(F)(F)F
inactive: [1]; at 1.2 µM 26% | [1]; at 3.7 µM 25% | [1]; at 11.0 µM 54% | [2]; at 1.2 µM 8% | [2]; at 3.7 µM 14% | [2]; at 11.0 µM 42% | [3]; [17] 21% | [4]; at 1.2 µM 22% | [4]; at 3.7 µM 14% | [4]; at 11.0 µM 40%
active: [1]; at 33.0 µM 94% | [1]; at 100.0 µM 98% | [2]; at 33.0 µM 93% | [2]; at 100.0 µM 96% | [3]; [18] 90% | [3]; at 50.0 µM 93.4% | [4]; at 33.0 µM 83% | [4]; at 100.0 µM 92%

CCCCc1cc(O)ccc1O
inactive: [5]; at 1.2 µM 2% | [5]; at 3.7 µM 13% | [5]; at 11.0 µM 24% | [5]; at 33.0 µM 27% | [5]; at 100.0 µM 29% | [6]; at 1.2 µM 13% | [6]; at 3.7 µM 34% | [6]; at 11.0 µM 57% | [7]; at 1.2 µM -4% | [7]; at 3.7 µM -1% | [7]; at 11.0 µM 1% | [7]; at 33.0 µM 0% | [7]; at 100.0 µM 10% | [8]; at 1.2 µM 6% | [8]; at 3.7 µM 12% | [8]; [17] -81% | [8]; at 11.0 µM 32% | [8]; at 33.0 µM 54% | [8]; at 50.0 µM 20.7% | [8]; at 100.0 µM 62% | [9]; at 1.2 µM 4% | [9]; at 3.7 µM 2% | [9]; [17] -37% | [9]; at 11.0 µM 1% | [9]; at 33.0 µM 17% | [9]; [18] -13% | [9]; at 50.0 µM 11.2% | [9]; at 100.0 µM 28% | [10]; [17] -48% | [10]; [18] 6% | [10]; at 50.0 µM 43.7% | [11]; at 1.2 µM -3% | [11]; at 3.7 µM 1% | [11]; at 11.0 µM 3% | [11]; at 33.0 µM 11% | [11]; at 100.0 µM 21% | [12]; [17] -54% | [12]; [18] -31% | [12]; at 50.0 µM 19.5% | [13]; at 1.2 µM -9% | [13]; at 3.7 µM -1% | [13]; [17] -63% | [13]; at 11.0 µM -5% | [13]; at 33.0 µM 5% | [13]; [18] 3% | [13]; at 50.0 µM 27.6% | [13]; at 100.0 µM 19% | [14]; at 1.2 µM 0% | [14]; at 3.7 µM -1% | [14]; at 11.0 µM 1% | [14]; at 33.0 µM 3% | [14]; at 100.0 µM 6% | [1]; at 1.2 µM 6% | [1]; at 3.7 µM -1% | [1]; at 11.0 µM 4% | [1]; at 33.0 µM 9% | [1]; at 100.0 µM 4% | [2]; at 1.2 µM 0% | [2]; at 3.7 µM 6% | [2]; at 11.0 µM 10% | [2]; at 33.0 µM 24% | [2]; at 100.0 µM 42% | [3]; [17] -86% | [3]; [18] 42% | [3]; at 50.0 µM 64.3% | [4]; at 1.2 µM 3% | [4]; at 3.7 µM 7% | [4]; at 11.0 µM 15% | [4]; at 33.0 µM 26% | [4]; at 100.0 µM 31%
active: [6]; at 33.0 µM 77% | [6]; at 100.0 µM 88% | [8]; [18] 87%

Cc1ccc(S/N=C\c2ccccc2O)cc1
active: [8]; [18] 79% | [8]; at 50.0 µM 89.6% | [9]; at 50.0 µM 73.6% | [13]; at 50.0 µM 76.5% | [3]; at 50.0 µM 94.3%
inactive: [15]; at 1.2 µM -1% | [15]; at 3.7 µM 0% | [15]; at 11.0 µM 0% | [15]; at 33.0 µM 1% | [15]; at 100.0 µM 1% | [6]; at 1.2 µM 4% | [6]; at 3.7 µM 3% | [6]; at 11.0 µM 6% | [6]; at 33.0 µM 17% | [6]; at 100.0 µM 35% | [8]; at 1.2 µM -2% | [8]; at 3.7 µM -12% | [8]; [17] -130% | [8]; at 11.0 µM 2% | [8]; at 33.0 µM 12% | [8]; at 100.0 µM 6% | [9]; at 1.2 µM 0% | [9]; at 3.7 µM 3% | [9]; [17] -48% | [9]; at 11.0 µM -11% | [9]; at 33.0 µM -1% | [9]; [18] -4% | [9]; at 100.0 µM 7% | [16]; at 1.2 µM -2% | [16]; at 3.7 µM -6% | [16]; at 11.0 µM -4% | [16]; at 33.0 µM -3% | [16]; at 100.0 µM 1% | [10]; [17] -59% | [10]; [18] 53% | [10]; at 50.0 µM 62% | [11]; at 1.2 µM 2% | [11]; at 3.7 µM 1% | [11]; at 11.0 µM 2% | [11]; at 33.0 µM 2% | [11]; at 100.0 µM 4% | [12]; [17] -58% | [12]; [18] -23% | [12]; at 50.0 µM 34.9% | [13]; at 1.2 µM -4% | [13]; at 3.7 µM -6% | [13]; [17] -59% | [13]; at 11.0 µM -2% | [13]; at 33.0 µM -5% | [13]; [18] 47% | [13]; at 100.0 µM 4% | [14]; at 1.2 µM 4% | [14]; at 3.7 µM 4% | [14]; at 11.0 µM 5% | [14]; at 33.0 µM 0% | [14]; at 100.0 µM -1% | [1]; at 1.2 µM 9% | [1]; at 3.7 µM 2% | [1]; at 11.0 µM -2% | [1]; at 33.0 µM 0% | [1]; at 100.0 µM 1% | [2]; at 1.2 µM 3% | [2]; at 3.7 µM 7% | [2]; at 11.0 µM 7% | [2]; at 33.0 µM 9% | [2]; at 100.0 µM 6% | [3]; [17] -112% | [3]; [18] 31% | [4]; at 1.2 µM -1% | [4]; at 3.7 µM 0% | [4]; at 11.0 µM 0% | [4]; at 33.0 µM 1% | [4]; at 100.0 µM 9%

From PubChem BioAssay (NCI)
